From PubChem BioAssay (NCI)
This is part of a sample that, as a whole, favours compounds with a hit. Of some 79,000 tested, about 15% had one in any assay. Calls of active or inactive are those of the source. No stated cut-off is given here; in the data, active means growth inhibition above about 70%; inactive means the rest.

Legend:
[1] = NCI Yeast Anticancer Drug Screen. Data for the rad50 strain (AID 155);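 further: 0% = growth of vehicle-only cultures of the same strain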; conditions: S. cerevisiae rad50 strain growth inhibition; at 50.0 µM; hits give high values
Method in brief: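 Vehicle-treated cultures provide the reference for the growth inhibition reported for compound-exposed, repair-deficient yeast.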

[2] = NCI Yeast Anticancer Drug Screen. Data for the mec2-1 strain (AID 157); conditions: S. cerevisiae mec2-1 strain, at 50.0 µM, hits give high values
Method in brief: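 Test agents were screened against the mec2-1 yeast strain, with defined DNA repair or cell cycle alteration. Growth was scored as inhibition against vehicle-only controls.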

[3] = NCI Yeast Anticancer Drug Screen. Data for the sgs1 mgt1 strain (AID 161);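 further: 0% = growth of cultures given vehicle only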; conditions: S. cerevisiae sgs1 mgt1 strain, at 50.0 µM, hits give high values
Method in brief: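 Mutant yeast exposed to compound; growth scored against vehicle-only wells.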

[4] = NCI Yeast Anticancer Drug Screen. Data for the cln2 rad14 strain (AID 165);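 further: 0% = growth equal to vehicle treated cultures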; conditions: S. cerevisiae cln2 rad14 strain, at 50.0 µM, hits give high values
Method in brief: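 Growth of compound-exposed yeast (cln2 rad14 genotype) measured and expressed as inhibition relative to vehicle.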

[5] = NCI Yeast Anticancer Drug Screen. Data for the bub3 strain (AID 167); conditions: S. cerevisiae bub3 mutant strain, at 50.0 µM, hits give high values
Method in brief: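 Mutant yeast screening strain plus compound; vehicle-treated cultures serve as the 0% inhibition reference.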

[6] = NCI Yeast Anticancer Drug Screen. Data for the mlh1 rad18 strain (AID 175); conditions: S. cerevisiae mlh1 rad18 strain growth inhibition; at 50.0 µM; hits give high values
Method in brief: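 In this whole-cell yeast screen, a strain with altered DNA damage repair is challenged with compound, and its growth is measured against matched vehicle-treated controls.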

Measured: growth inhibition

CCC(=O)CCN(CC)CC
inactive: [1] -39.6% | [2] -33.3% | [3] -55.8% | [4] -5% | [5] -35.3% | [6] -40.4%

Cc1nc2nc(NCCCN(C)C)nc(NCCCN(C)C)c2nc1C
inactive: [1] 18.8% | [2] 1.25% | [3] 22.1% | [4] 23.6% | [5] 21.4% | [6] 15.3%

O=C(O)c1cc(Cl)ccc1[N+](=O)[O-]
inactive: [1] 18.6% | [2] -11% | [3] 5.5% | [4] 7.65% | [5] 2.3% | [6] 11%

CC(=O)CC(C)(C)S(=O)(=O)c1ccc(C)cc1
inactive: [1] 4% | [2] -5.05% | [3] 24.4% | [4] -26.4% | [5] 11.8% | [6] 5.05%

CCOC(=O)/C(C=Nc1c(C)n(C)n(-c2ccccc2)c1=O)=C(/C)O
inactive: [1] 19.7% | [2] 10.7% | [3] 11.7% | [4] 27.5% | [5] 10.8% | [6] 23.6%

CN(C)c1ccc(C2(c3ccc(N(C)C)cc3)c3ccccc3C(=O)N2N)cc1
active: [5] 77.5%
inactive: [1] 54.1% | [2] 34.5% | [3] 18.2% | [4] 43.5% | [6] 21.7%

COc1ccc(/C(Cl)=C(\C=O)c2ccc(Cl)c(Cl)c2)cc1OC
inactive: [1] 28.1% | [2] 11.2% | [3] 27.5% | [4] -34.6% | [5] 0.7% | [6] 43.1%

COc1ccc2c(c1)CCN1CCc3ccccc3CC21 (stereo unspecified)
inactive: [1] 30.6% | [2] 43.4% | [3] 58.5% | [4] 45.9% | [5] 53.4% | [6] 42.6%

O=C(CN1C(=O)NC(c2ccccc2)(c2ccccc2)C1=O)NCCN1CCOCC1
inactive: [1] -1.65% | [2] 3.9% | [3] -5.95% | [4] -1.6% | [5] -0.1% | [6] 26.1%

COC(=O)[C@H]1[C@H]2C[C@@H]3c4[nH]c5ccccc5c4CCN3C[C@H]2C[C@@H](OC(=O)c2cc(OC)c(OC)c(OC)c2)[C@@H]1OC
inactive: [1] 15.8% | [2] -7.35% | [3] 17.1% | [4] 5.6% | [5] 18.5% | [6] 17.3%

CCOC(=O)c1ccc(N2C(C#N)c3ccccc3OC2c2ccccc2O)cc1 (stereo unspecified)
inactive: [1] 5.5% | [2] 2.25% | [3] 15.6% | [4] -19.5% | [5] 1.3% | [6] 21.4%

Cc1ccc(C)c(NC(=O)NC(C)C)c1
inactive: [1] -0.6% | [2] 0.5% | [3] 5.45% | [4] -25.6% | [5] -5.3% | [6] -0.35%

CC(C)C(=O)OCCCc1ccccc1
inactive: [1] 11.7% | [2] -5.3% | [3] 1.8% | [4] 7.45% | [5] 21.5% | [6] 12.8%

NC(=O)c1ccccc1OCC(=O)O
inactive: [1] 6.65% | [2] -1.2% | [3] 4.2% | [4] 15.8% | [5] -6.45% | [6] 19.1%

CC(O)C1C(C(=O)O)C2C(C)OC(=O)C12 (stereo unspecified)
inactive: [1] -0.6% | [2] -3.4% | [3] -0.8% | [4] 52.5% | [5] 2.45% | [6] 15.5%

COc1ccc(C2c3cc4c(cc3OC(C)(OC)C2C)OCO4)c(OC)c1 (stereo unspecified)
inactive: [1] 5.25% | [2] 26.2% | [3] 32.6% | [4] -47.2% | [5] -5.85% | [6] 21%

N#CC(/C(=N\NC(N)=S)C(=O)NC1C2CC3CC(C2)CC1C3)c1ccc(Cl)cc1 (stereo unspecified)
inactive: [1] 29.2% | [2] 10.2% | [3] 19.8% | [4] 10.1% | [5] 15.4% | [6] 25.4%

C#CC(C)(C)Nc1ccccc1
inactive: [1] -10.8% | [2] 2.9% | [3] -6.6% | [4] -6.2% | [5] -4.95% | [6] 4.9%

CC(C)(C)N(C/C=C/CN(Cc1ccccc1)Cc1ccccc1)C(C)(C)C
inactive: [1] 32.8% | [2] 16.2% | [3] 25.6% | [4] 10.8% | [5] 19.8% | [6] 22.7%

CN=C(N/N=C/c1ccccc1)N(C)C
inactive: [1] 5.95% | [2] 11.1% | [3] -5.35% | [4] -3% | [5] 23.9% | [6] 10.4%

Nc1[nH]c(=S)[nH]c(=S)c1N
inactive: [1] -30.6% | [2] -8.6% | [3] -15.2% | [4] -44.8% | [5] -15.3% | [6] -25.4%

CC(C)Cc1ccc(OC(=O)Nc2ccccc2)cc1
inactive: [1] -7.5% | [2] -1.6% | [3] -2.9% | [4] -3.4% | [5] -13.5% | [6] 2.05%

CCOC(=O)C(c1ccccc1)c1ccccc1
inactive: [1] -11.4% | [2] -26.7% | [3] -17.6% | [4] -43.2% | [5] -12.8% | [6] -12.2%

CC1(C)CC(=O)c2c(N)n[nH]c2C1
inactive: [1] -0.35% | [2] 3.1% | [3] -8.55% | [4] -2.2% | [5] 1.35% | [6] -15%

Cc1ccc(C2SC(N)=Nc3c2c(C)nn3C(=O)c2ccccc2O)cc1 (stereo unspecified)
inactive: [1] 8.65% | [2] 16.4% | [3] 34.9% | [4] 5.65% | [5] 10.2% | [6] 12.7%

CN1NC(=O)SC(=O)c2ccccc2C1=O
inactive: [1] -16.4% | [2] 22% | [3] 0.1% | [4] -12.1% | [5] 0.15% | [6] 0.65%

CCO/C([O-])=C(\C=N\S(=O)(=O)c1ccc(C)cc1)[n+]1ccc(C)cc1
inactive: [1] 13.8% | [2] 14.7% | [3] 12.2% | [4] -17.1% | [5] -4.2% | [6] 6.45%

COc1ccc(/C=N/NC(=O)c2ccccc2OC)cc1
inactive: [1] 1.85% | [2] 19.6% | [3] 29.9% | [4] -11.5% | [5] -10.8% | [6] 36.1%

CCN(CC)c1ccc(C(=O)c2ccccc2C(=O)O)c(O)c1
inactive: [1] -38.2% | [2] -8.75% | [3] -27.4% | [4] 5.35% | [5] -15.8% | [6] 5.2%

COc1cccc(N2C(Cl)C(=O)C2c2c[nH]c3ccccc23)c1 (stereo unspecified)
inactive: [1] -31.4% | [2] -37.2% | [3] -47.6% | [4] -23.1% | [5] -28.9% | [6] -47%

NC(=NC1CCCCC1)/N=C(/N)Nc1ccc(Cl)cc1
inactive: [1] 26.8% | [2] 0.2% | [3] 5% | [4] -29.6% | [5] 4.7% | [6] 14.4%

Fc1cccc(CSc2cnnc(SCc3cccc(F)c3)c2SCc2cccc(F)c2)c1
inactive: [1] -14.8% | [2] -7.1% | [3] -13.7% | [4] 14.6% | [5] -10.8% | [6] -32%

CCCCCCCCCC(CCCCCCCC(=O)O)NC(C)=O (stereo unspecified)
inactive: [1] 32.3% | [2] 16.6% | [3] 7.45% | [4] 32.5% | [5] -18.1% | [6] 1.05%

NC(=O)N/N=C/c1cccc([N+](=O)[O-])c1
inactive: [1] -7% | [2] 27.8% | [3] -5.9% | [4] -32.5% | [5] 25.6% | [6] 0%

O=C(Cl)c1cc2ccccc2c2c(=O)c3ccc4cc5ccccc5cc4c3[nH]c12
inactive: [1] -51.6% | [2] -3.2% | [3] -10.4% | [4] -53.8% | [5] -13.2% | [6] -11.6%

Cc1c(C(=O)CC(=O)C(=O)Nc2cccc(C(F)(F)F)c2)[n+](=O)c2ccccc2n1[O-]
inactive: [1] 45.8% | [2] 43.1% | [3] 28.6% | [4] 14.2% | [5] 38.4% | [6] 31.6%
